Only some compounds are listed: those with a hit (about 3.4% of all), similar ones and a draw of the others.
Tau filament bind: qHTS Assay for Tau Filament Binding. AID 596, 2007. Potency, µM (highest dose often 57.1 µM). actives 2% (n = 71,000). recombinant tau filaments, thioflavin S fluorescence, 15 h; filaments grown with octadecylsulfate alongside compound;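 also: actives lower thioflavin S fluorescence by blocking filaments or displacing dye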
Target sequence (P10636 whole entry, looked up): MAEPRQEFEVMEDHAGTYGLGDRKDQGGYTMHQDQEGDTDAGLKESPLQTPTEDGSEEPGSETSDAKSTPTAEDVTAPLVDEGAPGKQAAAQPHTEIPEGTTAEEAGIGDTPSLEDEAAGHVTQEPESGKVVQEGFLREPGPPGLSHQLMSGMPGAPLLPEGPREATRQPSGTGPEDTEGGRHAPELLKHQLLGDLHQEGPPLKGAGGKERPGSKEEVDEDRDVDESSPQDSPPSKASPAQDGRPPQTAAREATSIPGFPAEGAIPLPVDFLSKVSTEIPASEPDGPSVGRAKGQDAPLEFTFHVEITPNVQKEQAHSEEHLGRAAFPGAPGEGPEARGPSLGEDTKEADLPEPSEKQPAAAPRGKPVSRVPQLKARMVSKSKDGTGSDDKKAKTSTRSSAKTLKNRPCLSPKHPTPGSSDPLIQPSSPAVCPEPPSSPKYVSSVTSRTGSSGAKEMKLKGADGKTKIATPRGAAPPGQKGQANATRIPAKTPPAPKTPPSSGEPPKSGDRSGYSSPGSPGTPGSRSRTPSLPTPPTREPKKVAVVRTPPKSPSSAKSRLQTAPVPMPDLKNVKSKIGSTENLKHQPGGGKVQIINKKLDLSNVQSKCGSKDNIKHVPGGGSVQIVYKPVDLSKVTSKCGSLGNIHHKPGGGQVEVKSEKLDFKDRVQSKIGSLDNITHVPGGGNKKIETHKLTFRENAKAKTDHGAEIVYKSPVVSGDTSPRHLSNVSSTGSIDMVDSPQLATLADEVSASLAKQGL
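His-tagged recombinant human tau (exons 2, 3 and 10 included), 1 uM, was induced to fibrillize by 30 uM sodium octadecylsulfate with compound present. After 15 h at 37 C, thioflavine S fluorescence (ex 450, em 510 nm) was read.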
FLuc inh: qHTS Assay for Inhibitors of Firefly Luciferase; Luciferin 4-monooxygenase (Photinus pyralis), P08659; purified firefly luciferase, luminescence, 8 min; Potency, µM (highest dose often 57.1 µM), hits mostly inhibitors; actives 2.2% (n = 72,000); AID 411, 2009; also: nearly all actives have a fitted effect of over 40% in size
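qHTS concentration-response profiling: light output of P. pyralis luciferase with luciferin and 10 uM ATP, imidazole buffer pH 7.2. Read by luminescence after 8-min room-temperature incubation.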
p53ts 32C tox: qHTS Screen for Compounds that Selectively Target Cancer Cells with p53 Mutations: Cytotoxicity of p53ts Cells at the Permissive Temperature | H1299-p53A138V at 32C, ATP luminescence viability, 24 h | Potency, µM (highest dose often 46.1 µM), most hits filed as cytotoxic | actives 0.93% (n = 130,000) | AID 924, 2007; also: nearly all actives have a fitted effect of over 55% in size
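ATP-content luminescence (ATPlite) read-out after 24 h compound exposure at 32C in H1299-p53A138V cells (600/well). Tested up to 46 uM. Normalized to DMSO (0%) and 100 uM tamoxifen (100% killing); Hill-fit AC50.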
Imprint erasure: qHTS Assay for Compounds that Induce Erasure of Genomic Imprints | mouse ES Peg3-LacZ reporter, beta-gal luminescence, 40 h | Potency, µM (doses to about 60.7 µM), usual class: activators | actives 0.02% (n = 110,000)
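Gelatin-coated wells received 300 freshly trypsinized female ES cells with a Peg3LacZ-Neo reporter on the maternal allele, then incubated 40 hours at 37C. BetaGlo was added for 5 minutes at room temperature before a single luminescence read.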
p53ts 39C tox: qHTS Screen for Compounds that Selectively Target Cancer Cells with p53 Mutations: Cytotoxicity of p53ts Cells at the Nonpermissive Temperature. Potency, µM (series often up to 46.1 µM), hits mostly cytotoxic. H1299-p53A138V viability at 39C, ATP luminescence, 24 h. AID 902, 2007. actives 1.5% (n = 130,000); also: nearly all actives have a fitted effect of over 55% in size
A number is an active result; 0 = inactive; ? = inconclusive; - = no result shown; [ ] = remark or other dose. Calls follow the shape of the dose curve; as a rule, active = well fitted curve in the direction sought with a large enough effect; inconclusive = small, poorly fitted or top-dose-only effect, or another doubt; inactive = no such curve, though single readings can be large; an effect the other way counts as inactive or inconclusive.

SMILES	Tau filament bind	FLuc inh	p53ts 32C tox	Imprint erasure	p53ts 39C tox
Cn1cc(-c2cc3n(n2)CCC(=O)N3CCCC(=O)NCc2ccc(Cl)cc2)c2ccccc21	-	-	?	0[10.9 µM]	13µM
Cc1cccc(C(=O)N2c3ncnn3C3(CCCCC3)[C@@H]3CCCC[C@@H]32)c1	-	-	0	0[10.9 µM]	13µM
Cc1ccc(S(=O)(=O)CCC(=O)OCC(=O)N2CC(=O)Nc3ccccc32)cc1	0	0	0	0	0
COc1ccc(NC(=O)N2CCCc3ccccc32)cc1	0	0	0	0	0
O=C(Oc1oc(-c2ccco2)nc1C=Nc1ccccc1)c1ccco1	-	0	-	-	-
COc1ccc2[nH]cc(CCNc3nc(-c4ccoc4)nc4ccccc34)c2c1	4µM	0[2.29 µM]	0	0	0
COc1cccc(-c2nc(NC3CC3)c3ccccc3n2)c1	0	0[2.29 µM]	?	0	0
COc1ccc(OC)c(CCNc2ncnc3onc(-c4ccc(F)cc4)c23)c1	-	-	0	0[10.9 µM]	0
COc1ccc(-c2cc(=O)c3c(O)cc(O)cc3o2)cc1	0	10µM	?	0	?
CCCCCCCCCC(=O)N[C@@H](CN1CCOCC1)[C@@H](O)c1ccccc1	0	0	0	-	?
CCCCOc1c(Cl)cc(C(=O)N(Cc2ccc(C)o2)C2CCS(=O)(=O)C2)cc1Cl (configuration not stated)	-	-	0	0[10.9 µM]	?
Cc1cccc(/C=C(\c2nc3ccccc3[nH]2)S(=O)(=O)c2ccccc2)c1	-	-	4.5µM	-	4.5µM
COc1ccc(N2CCN(Cc3cc(=O)oc4ccc(Cl)cc34)CC2)cc1	0	0	0	0	0
Cc1cc(-c2ccc(N3C(=O)CCC3=O)c(C)c2)ccc1N1C(=O)CCC1=O	0	16µM	?	0	0
O=C(Nc1ccc(Cl)cc1)Nc1ccccc1C(=O)NCc1ccco1	0	7.9µM	0	0	0
Cc1nc2c(C(=O)NC(C)c3ccccc3)cnn2c(C)c1Cc1ccccc1 (configuration not stated)	-	-	?	0[10.9 µM]	20µM
O=C(O)CCC(=O)c1ccc2c(c1)OCCCO2	0	0	0	0	0
Cc1nc2ncnn2c(N2CCN(C(c3ccccc3)c3ccccc3)CC2)c1C	0	0	?	0	20µM
CCOc1ccc(NC(=O)C2CC(=O)N(c3ccc(C(C)C)cc3)C2)cc1 (configuration not stated)	-	-	0	0[10.9 µM]	0
Cn1c(SCc2cc(=O)c3cc(Cl)ccc3[nH]2)nnc1-c1ccccc1	-	-	0	0[10.9 µM]	0
O=C(O)CCSc1nnc(-c2ccc(Cl)cc2Cl)o1	-	-	13µM	0[10.9 µM]	?
CCn1c(=N)n(CCOc2ccc(Br)cc2)c2ccccc21	-	-	?	0[10.9 µM]	13µM
COc1ccc(C2=C(C)C(=O)N(Cc3ccc(C(=O)Nc4ccc(F)cc4C)cc3)S2(=O)=O)cc1	-	-	0	0[10.9 µM]	0
O=C(Cn1c(-c2cccs2)cc2ccccc21)N1CCN(c2ccc(Cl)cc2)CC1	-	-	0	-	-
O=[N+]([O-])c1cccc(C2Nc3cccc4cccc(c34)N2)c1	-	-	-	-	0
SMILES	Tau filament bind	FLuc inh	p53ts 32C tox	Imprint erasure	p53ts 39C tox
Cc1sc2ncnc(Sc3nnnn3-c3ccc(Cl)cc3)c2c1C	0	0	10µM	0	5.01µM
CC(C)(C)N=C1NC(=NC(C)(C)C)c2ccccc21	2.5µM	0	0	0	0
O=C(CC(c1ccccc1)c1cc(Br)ccc1O)NCC1(c2ccccc2)CCCC1 (configuration not stated)	-	-	?	0[10.9 µM]	10µM
c1coc(-c2nc3ccccc3nc2-c2ccco2)c1	13µM	0	0	0	0
O=C1c2ccccc2-c2nccnc21	0	0	0	0	0
COc1ccc(Cl)cc1S(=O)(=O)N1CCN(C(=O)c2cc(-c3ccc(Br)cc3)n[nH]2)CC1	-	-	0	-	-
CCc1cccc(NC(=O)Cn2nc(-c3cc(C)ccc3C)ccc2=O)c1	-	-	0	0[10.9 µM]	?
CN(C)c1ccc(NC(=O)c2cccc(N3C(=O)CCC3=O)c2)cc1	0	13µM	?	0	?
CC(=O)c1ccc(N2CCN(C(=O)CCS(=O)(=O)c3ccc4c(c3)oc(=O)n4C)CC2)cc1	-	-	0	0[10.9 µM]	0
O=C(NCc1cccc(Cl)c1)c1ccc(NC(=O)N2CC3CCCN3c3ccccc32)cc1 (configuration not stated)	-	-	0	0[10.9 µM]	0
Cc1ccc2scc(N3CCCCC3C)c(=O)c2c1 (configuration not stated)	-	-	10µM	0[10.9 µM]	6.3µM
O=c1cc(-c2ccccc2)[nH]c2nc3ccccc3n12	0	2.5µM	2µM	0	2µM
COc1ccc(-c2noc(-c3cccc(Cl)c3)n2)cc1OC	0	0	0	0	0
Cc1cc(N2CCN(C)CC2)nc2ccc(NC(=O)Nc3ccccc3Br)cc12	-	-	16µM	0[10.9 µM]	13µM
Cc1cc(N2CCN(C)CC2)nc2ccc(NC(=O)Nc3cccc(Cl)c3)cc12	-	-	?	0[10.9 µM]	25µM
O=C(COc1cccc2cccnc12)Nc1nccs1	0	15.8µM	?	0	?
CCC(=O)Nc1cccc(NC(=O)COc2ccc(OC)cc2)c1	0	20µM	0	0	0
CCc1c(C)nc2cc(-c3ccc(OC)cc3)[nH]n2c1=O	0	20µM	?	0	?
COc1ccc(NC(=O)c2cn(CC(C)C)c(=O)c3cc(OC)c(OC)cc23)cc1Cl	-	-	0	0[10.9 µM]	0
O=C(NCc1cccs1)c1ccc2c(c1)sc1nc(-c3ccccc3)cn12	-	-	0	0[10.9 µM]	0
Clc1ccc(-n2ncc3c(NCc4ccco4)ncnc32)cc1	-	4µM	-	-	-
Cc1ccc(C(=O)Nc2ccc3c(c2)nc2n3CCSC2)cc1	0	7.94µM	7.94µM	0	?
O=c1oc(-c2ccco2)nc2ccccc12	0	0	0	0	0
COc1ccc(N2CCN(C(=O)c3c(C)oc4ncnc(N5CCCCC5)c34)CC2)cc1	-	-	0	0[10.9 µM]	0
CCCCC(=O)Nc1c(C(=O)N2CCN(c3ccccc3)CC2)oc2ccccc12	-	-	0	0[10.9 µM]	15.8µM
O=C1NC(c2ccccn2)Nc2sc3c(c21)CCC3 (configuration not stated)	0	0	0	0	?
Cc1nn(C(C)C(=O)N2CCCCC2)c(=O)c2c1sc1ccccc12 (configuration not stated)	-	-	0	-	0
Cc1ccc(-c2noc(CN(C3CCCCC3)S(=O)(=O)c3ccc(C)cc3)n2)cc1	-	-	0	0[10.9 µM]	0
CCOc1ccc(CCNC(=O)C(CC)n2nc(C)c3c(C)n(-c4ccccc4)nc3c2=O)cc1 (configuration not stated)	-	-	0	0[10.9 µM]	0

Assay outcomes (PubChem BioAssay)
